# Screens deposited in PubChem by National Center for Advancing Translational Sciences (NCATS).
# SW480 rerep: induces DNA re-replication in SW480 colon adenocarcinoma cells. AID 624297. actives 1.8% (n = 340,000). Potency, µM (top dose mostly 46.1 µM), inactives show top-dose re-replication activation, hits mostly activators. SW480 DNA re-replication, Hoechst DNA content imaging, 48 h; also: potency is read from the fitted curve at half-maximal effect; % of control where 0% means no effect; nearly all actives have a fitted effect of over 55% in size
#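 Readout is total intensity of Hoechst-stained nuclei, excited at 405 nm and collected at 500-530 nm. Compound treatment lasted 48 hr at 37 C in 5% CO2 before staining.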
# KB-V1 MDR tox: kills drug-selected multidrug resistant KB-V1 cells; actives 3.4% (n = 400,000); Potency, µM (series often up to 46.1 µM), actives largely listed as cytotoxic; AID 1347076; KB-V1 MDR cells viability, CellTiter-Glo, 72 h; also: potency is read from the fitted curve at half-maximal effect; % is scaled to controls: 0 for no effect and ±100 for the full control effect; nearly all actives have a fitted effect of over 60% in size
#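 KB-V1, DMEM (no phenol red) + 10% FBS; cpd pin-transferred, titration series; 72 h, 37 degrees C; CellTiter-Glo, luminescence. Data normalized, curve-fit.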
# KB-3-1 tox: kills parental KB-3-1 adenocarcinoma cells. KB-3-1 viability, CellTiter-Glo ATP luminescence, 72 h. Potency, µM (top dose mostly 46.1 µM), most hits filed as cytotoxic. actives 1.4% (n = 400,000). AID 1347075; also: potency is read from the fitted curve at half-maximal effect; % is scaled to controls: 0 for no effect and ±100 for the full control effect; nearly all actives have a fitted effect of over 60% in size
#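 Viability of parental KB-3-1 cells, measured by CellTiter-Glo luminescence, followed a 72 h incubation at 37 °C with pinned compounds in phenol-red-free DMEM containing 10% FBS.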
# Giardia killer: Giardia lamblia killing; Giardia lamblia trophozoite viability; activity change, % at 7.66 µM, hits read low; actives 0.15% (n = 340,000); in the data active = activity change below about -80%; inconclusive = between about -30% and that limit;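 also: parasites exposed to compound for two days anaerobically before the ATP read; % is scaled to controls: 0 for no effect and ±100 for the full control effect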
#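 Anaerobic 48 hrs incubation at 37 deg C of 100 trophozoites/well with test compounds; ATPLite 1-Step luminescence, 15-30 min RT, reports cellular ATP as viability.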
# MCF10A rerep: DNA re-replication induction in MCF 10a cells. AID 624296. Potency, µM (top dose mostly 46.1 µM), without a hit: top-dose activity, positive = re-replication, hits mostly activators. actives 2.9% (n = 350,000). MCF 10A DNA re-replication, Hoechst nuclear intensity, 48 h; also: potency is read from the fitted curve at half-maximal effect; % of control where 0% means no effect; nearly all actives have a fitted effect of over 50% in size
# S-ASM inh: human S-ASM enzyme inhibition. AID 504937. actives 0.006% (n = 340,000). placental ASM, HMU-PC fluorogenic substrate, 60 min. Potency, µM (titrated, usually from 57.5 µM), inactives show at the highest dose activity change, negative = inhibition, hits mostly inhibitors; also: potency is read from the fitted curve at half-maximal effect
# Target sequence (P17405 47-631 limits assumed): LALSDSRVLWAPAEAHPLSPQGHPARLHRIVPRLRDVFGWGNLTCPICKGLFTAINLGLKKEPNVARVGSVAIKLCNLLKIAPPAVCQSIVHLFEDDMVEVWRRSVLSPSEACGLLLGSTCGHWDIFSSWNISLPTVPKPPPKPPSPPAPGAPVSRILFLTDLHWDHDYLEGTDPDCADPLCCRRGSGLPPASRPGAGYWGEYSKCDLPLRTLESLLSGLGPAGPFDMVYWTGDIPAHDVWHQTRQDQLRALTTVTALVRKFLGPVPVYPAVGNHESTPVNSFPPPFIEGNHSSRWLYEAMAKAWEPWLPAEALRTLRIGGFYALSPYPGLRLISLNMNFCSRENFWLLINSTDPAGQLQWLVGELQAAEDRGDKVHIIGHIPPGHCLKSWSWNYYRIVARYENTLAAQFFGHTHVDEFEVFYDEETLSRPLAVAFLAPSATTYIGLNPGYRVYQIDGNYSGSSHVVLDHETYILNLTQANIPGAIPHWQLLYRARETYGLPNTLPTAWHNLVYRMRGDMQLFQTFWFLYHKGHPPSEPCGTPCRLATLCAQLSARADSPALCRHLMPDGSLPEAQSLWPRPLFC
#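 Fluorescence read-out (Ex 386 nm, Em 447 nm) after stopping the reaction at pH 10. Enzyme: ASM from human placenta; substrate HMU-PC0, 9 uM final; 60 min, 37 °C. Compound preincubation 10 min, ambient temperature.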
# * = called active by the depositor; i = inactive; ? = inconclusive; / = no result shown; ! = not active in a repeat. Only some compounds are listed: those with a hit (about 6.9% of all), similar ones and a draw of the others. Unless noted, calls follow the shape of the dose curve; as a rule, active = well fitted curve in the direction sought with a large enough effect; inconclusive = small, poorly fitted or top-dose-only effect, or another doubt; inactive = no such curve, though single readings can be large; an effect the other way counts as inactive or inconclusive.
SMILES,SW480 rerep,KB-V1 MDR tox,KB-3-1 tox,Giardia killer,MCF10A rerep,S-ASM inh
COc1cc(Br)c(CC2c3cc(OC)c(OC)cc3CCN2C)cc1OC (centres undefined),0.3%,20.6µM*,i,-7.8,-1.0%,6.4%
COc1cc(C2C(C#N)=C(N)Oc3cc4c(cc32)OCO4)cc(OC)c1OC (centres undefined),?,0.231µM*,0.0052µM*,-5.1,?,12.6%
CC1CCN(C(C(=O)NC2CCCCC2)c2cc3c(cc2[N+](=O)[O-])OCO3)CC1 (centres undefined),?,?,i,-12.3,-79.0%,0.8%
O=C(Nc1ccccc1)C1CCOC1=O (centres undefined),-33.0%,i,i,20.9,-3.3%,-0.2%
COc1cnc(-c2ccccn2)nc1Oc1ccc(Cl)cc1,10.3µM*,?,i,-3.4,?,4.1%
Cc1ccccc1OCC(=O)Nc1ccccc1N1CCOCC1,-0.5%,?,i,0.1,?,-0.9%
CCCC(C)C(=O)Nc1nc(C)c(-c2csc(Nc3ccccc3OC)n2)s1 (centres undefined),7.4%,i,i,-1.9,20.6µM*,3.0%
Cc1ccccc1NS(=O)(=O)c1ccc(C(=O)N2CCCCCCC2)cc1,4.9%,?,i,3.3,?,1.7%
N#Cc1cn(-c2ccccc2)nc1-c1ccc2c(c1)OCCO2,-3.3%,i,i,6.7,10.3µM*,0.4%
O=C(Nc1ccc(Br)cc1F)c1cnn2c1NC(=C1CC1)C=C2C(F)F,/,i,i,/,/,/
O=C1C(Nc2ccccc2)=C/C(=N/S(=O)(=O)c2cccs2)c2ccccc21,5.8µM*,?,?,-7.6,3.26µM*,-20.2%
O=C(Nc1cc(Oc2ccc(Cl)cc2)cc([N+](=O)[O-])c1)c1ccco1,-0.1%,i,i,-1.3,16.4µM*,?
O=C(c1ccccc1)N1CCCC(C(=O)N2CCCCCC2)C1 (centres undefined),-10.1%,20.6µM*,i,11.6,0.0%,4.3%
O=C(c1ccco1)N1CCCC(c2nc(-c3ccc(S(=O)(=O)NCc4ccccc4)cc3)no2)C1 (centres undefined),10.1%,i,i,3.2,18.4µM*,-6.5%
COc1ccc(-c2cn3c(n2)sc2cc(C(=O)Nc4ccc(F)cc4Cl)ccc23)cc1,/,i,i,/,/,/
Cc1cc(C)n(-c2cc(C(C)(C)C)nc3c(-c4ccc(Cl)cc4)cnn23)n1,?,i,i,-1.4,23.1µM*,?
COC(=O)c1cccc(CN2C(=O)SC(Nc3ccc(Br)cc3)C2=O)c1 (centres undefined),/,i,i,/,/,/
CC(C)CNS(=O)(=O)c1ccc(S(=O)(=O)N2CCC3(CC2)OCCO3)cc1,0.184µM*,14.6µM*,i,-10.9,-57.1%,-24.7%
O=C1Nc2ccccc2CCC1Sc1nnc(-c2ccc(Cl)cc2)s1 (centres undefined),5.9%,18.4µM*,20.6µM*,-4.3,16.9%,-21.1%
O=C(Cn1ncc2c3ccccc3n(Cc3ccc(Cl)cc3)c2c1=O)NCc1cccs1,/,?,i,/,/,/
Cc1ccc(-n2c(-c3ccc(Br)cc3)c[n+]3c2CCc2ccc4cccnc4c2-3)cc1,15.3%,?,2.59µM*,4.1,?,-20.0%
CCN(CC)c1nc2c3c(nc4c(c3c1C#N)CC(=O)N4c1ccc(Cl)cc1)NC(C)=N2,4.3%,i,?,10.7,9.2µM*,292.6%
Cc1ccc2[nH]c(=O)c(CN(CC3CCCO3)C(=S)Nc3ccccc3)cc2c1 (centres undefined),?,4.11µM*,?,19.9,?,-12.5%
COCc1nnc(NC(=O)C2CCN(C(=O)c3ccccc3)CC2)s1,/,i,i,12.3,/,/
CCOc1cccc2sc(Nc3nc4ccc(NC(C)=O)cc4s3)nc12,4.11µM*,?,11.6µM*,-28.1,3.66µM*,466.4%
SMILES,SW480 rerep,KB-V1 MDR tox,KB-3-1 tox,Giardia killer,MCF10A rerep,S-ASM inh
CCN1CCN(c2ccc(NC(=O)COc3ccccc3Cl)cc2)CC1,-5.4%,i,i,17.1,?,-1.8%
Cc1cccc(-c2nc(CN3CCCC(C(=O)NC4CCC(C)CC4)C3)c(C)o2)c1 (centres undefined),?,20.6µM*,i,5.7,?,-2.1%
Cc1sc2ncnc(N3CCC(C(=O)N(C)CC(=O)Nc4ccc(Cl)c(C(F)(F)F)c4)CC3)c2c1C,-423.0%,i,20.6µM*,-9.2,?,-23.0%
CCNC(=O)OCC(CC)NC(=O)OCC(C)C (centres undefined),-8.0%,i,i,-12.0,1.2%,-2.3%
COc1ccc(C(=O)c2oc3ccccc3c2N)cc1,18.4µM*,i,i,-1.8,18.4µM*,6.4%
CCOC(=O)c1sc(Nc2nc3ccc(OC)cc3s2)cc1C,?,i,i,-7.0,18.4µM*,i
CC(C(=O)N1CCCCC1)N(C)CC(=O)Nc1cccc(F)c1 (centres undefined),-1.4%,i,i,-6.7,-5.3%,-0.3%
COc1ccc(N(CC(=O)N2CCC(Cc3ccccc3)CC2)S(C)(=O)=O)cc1,5.8µM*,?,i,?,?,3.3%
O=C(NC(Cc1c[nH]c2ccccc12)C(=O)O)c1cccs1 (centres undefined),-5.9%,i,i,10.0,-40.8%,9.8%
CCSc1nnc2c(n1)[nH]c1c(C)cccc12,10.5%,16.4µM*,?,-26.4,-2.0%,-9.4%
O=C(/C=C/c1ccc(Cl)c([N+](=O)[O-])c1)Nc1cccc(NC(=O)c2ccco2)c1,?,i,i,-5.7,?,-26.4%
CCCCN(CCCC)c1ccc(C=Nc2ccc(/C=C/c3ccnc4ccccc34)cc2)cc1C,/,23.1µM*,?,/,/,/
Cc1ccc(OCC(=O)N2CCN(c3ccc([N+](=O)[O-])c(N4CCOCC4)c3)CC2)cc1,2.0%,?,i,-20.0,-20.4%,-24.4%
COc1cccc(CNC23CC4CC(CC(C4)C2)C3)c1OCc1ccccc1,?,20.6µM*,?,20.8,29.5%,-0.7%
COc1ccc(-c2nc(N3CCN(S(=O)(=O)c4ccc(C)cc4)CC3)c3ccccc3n2)cc1,/,/,/,17.1,/,/
CCOC(=O)c1c(NC(=O)Cc2cccs2)sc(C)c1C,-5.1%,?,i,3.4,3.66µM*,-16.8%
COc1cccc(-c2cnc3c(NC=O)cc(-c4cc(C)c(O)c(C)c4)cn23)c1,/,?,6.51µM*,/,/,/
COC(=O)c1c(C)oc2ccc(N(C(C)=O)S(=O)(=O)c3ccccc3)cc12,1.4%,2.31µM*,23.1µM*,1.1,9.6%,-1.9%
CN(C)S(=O)(=O)c1ccc(C(=O)Nc2nnc(SCC(=O)N3CCOCC3)s2)cc1,/,i,i,/,/,/
Cn1c(CSCc2ccc(Cl)cc2)nnc1SCC(=O)Nc1nccs1,-6.9%,i,i,-7.5,18.3%,-3.4%
COc1cc2c(cc1OC)CN(CC(=O)Nc1ccc(S(=O)(=O)N(C)C)cc1)CC2,-14.2%,?,i,-0.4,2.1%,19.0%
Cc1ccc(-n2c(Cc3ccccc3)nnc2SCc2nc(-c3cccs3)no2)cc1C,/,i,i,/,/,/
